# Results filed as inconclusive are left out. A call without a number means that no potency is given here. Calls of active or inactive are those of the source. Calls follow the shape of the dose curve; as a rule, active = well fitted inhibition curve with a large enough effect; inconclusive = small, poorly fitted or top-dose-only effect; inactive = no such curve, though single readings can be large or run the other way.
# What was measured:
# [1] = molecular target: Retinaldehyde dehydrogenase 3 (Homo sapiens) (UniProt P47895); test: qHTS for Inhibitors of the Aldehyde Dehydrogenase Family (ALDH1A3) Confirmatory screens (AID 2061311); also: nearly all actives have a fitted effect of over 60% in size; also: potency is read from the fitted curve at half-maximal effect
# [2] = molecular target: Retinal dehydrogenase 2 (Homo sapiens) (UniProt O94788); test: qHTS for Inhibitors of the Aldehyde Dehydrogenase Family (ALDH1A2) Confirmation screens (AID 2061314); also: nearly all actives have a fitted effect of over 65% in size; also: potency is read from the fitted curve at half-maximal effect
# [3] = molecular target: Aldehyde dehydrogenase 1A1 (Homo sapiens) (UniProt P00352); test: qHTS for Inhibitors of the Aldehyde Dehydrogenase Family (ALDH1A1) Confirmatory screens (AID 2061316); also: nearly all actives have a fitted effect of over 65% in size; also: potency is read from the fitted curve at half-maximal effect
# [4] = molecular target: Retinaldehyde dehydrogenase 3 (Homo sapiens) (UniProt P47895); test: qHTS for Inhibitors of the Aldehyde Dehydrogenase Family (ALDH1A3) Primary screen (AID 2061315)
# [5] = molecular target: Retinaldehyde dehydrogenase 3 (Homo sapiens) (UniProt P47895); test: qHTS for Inhibitors of the Aldehyde Dehydrogenase Family (ALDH1A3) Validation screen (AID 2061312); also: nearly all actives have a fitted effect of over 45% in size
structure (smiles),measurement,setting,value
CC[C@H]1CN(C(=O)Nc2cccc(OC)c2)CC[C@H]1CC(=O)NCc1ccccc1,Potency,[1],inactive
O=C(O)c1ccc(Cn2c(SCc3ccc(F)cc3)nc3ccncc32)cc1,Potency,[1],inactive
CCOC(=O)c1noc2ncnc(Nc3ccc(C)c(F)c3)c12,Potency,[1],inactive
CCOc1ccc(NC(=O)CN2CCN(c3ccc(Cl)cc3)CC2)cc1,Potency,[1],inactive
Cc1cccc(-c2ccc(CN)cc2)c1,Potency,[1],inactive
CCc1nn2c(=O)c(S(=O)(=O)Nc3ccc(Cl)cc3)c(C)nc2s1,Potency,[1],inactive
COc1ccc(C(=O)NCc2nnc3ccc(-c4ccccc4)nn23)c(C)c1,Potency,[1],inactive
Cc1ccc(-n2c(=O)c3c(cnn3C)n(CC(=O)Nc3cccc(Cl)c3)c2=O)cc1,Potency,[1],inactive
COc1ccc(OC)c(-c2cc(-c3cccs3)nc3c(C)noc23)c1,Potency,[1],12.6 µM (active)
O=C(Nc1ccccc1Cl)c1nc2cccnc2n(Cc2ccccc2)c1=O,Potency,[1],inactive
COc1ccc(CC(=O)Nc2ccc([C@H]3OCC(=O)N(Cc4ccccc4)[C@@H]3CO)cc2)cc1,Potency,[1],inactive
COc1ccc(NC(=O)N2CCC(CC(=O)NCc3ccccc3)C2)cc1OC (stereo not given),Potency,[1],inactive
COc1ccc(N2CCN(C(=O)CS(=O)(=O)c3cccc4nsnc34)CC2)cc1,Potency,[1],inactive
O=C(CCS(=O)(=O)c1cccc2nonc12)Nc1ccc(F)cc1F,Potency,[1],inactive
CCc1cccc(C)c1NC(=O)CSc1nc2ccncc2[nH]1,Potency,[1],inactive
O=C1Cc2cc(S(=O)(=O)N3CCN(c4ccccc4)CC3)ccc2N1,Potency,[1],inactive
O=C(CSc1nc(-c2cccs2)nc2cc(=O)[nH]n12)Nc1cccc(C(F)(F)F)c1,Potency,[1],inactive
Cc1ccc([S+](=O)([O-])c2nnn3c2nc(N2CCC(F)CC2)c2ccccc23)cc1,Potency,[1],inactive
COc1cccc(CCC(=O)NCc2nnc3c(-c4nc(C)no4)cccn23)c1,Potency,[1],inactive
COCCOc1ccc(C(=O)N[C@@H]2CN(C(=O)NCc3ccccc3)CCC[C@H]2O)cc1,Potency,[1],inactive
CN(Cc1ccc(-c2ccccc2)cc1)CC1CCCCC1,Potency,[1],35.5 µM (active)
COc1ccccc1-n1c(=O)c(C(=O)NC(C)C)nc2cccnc21,Potency,[1],inactive
CN(C)Cc1nnc(C2CC(NC(=O)c3ccc4scnc4c3)C2)n1C (stereo not given),Potency,[1],inactive
CN1Cc2nc(Nc3ccc(C(F)(F)F)cc3)ccc2OCC1=O,Potency,[1],15.8 µM (active)
O=C(Cn1c(=O)n(Cc2cccs2)c(=O)c2cccnc21)Nc1ccccc1F,Potency,[1],inactive
CCOc1ccccc1NC(=O)Nc1cc(C(=O)NCc2ccc(C)cc2)ccc1N1CCCC1,Potency,[1],inactive
COc1ccc(Cl)cc1NC(=O)c1cc2nc(-c3ccc(C)cc3)cc(C(F)(F)F)n2n1,Potency,[1],inactive
O=C(Nc1ccc([C@@H](O)[C@H]2COCC(=O)N2CCCc2ccccc2)cc1)c1ccco1,Potency,[1],inactive
Cc1cc(C)n2nc(SCC(=O)Nc3ccccc3C)nc2n1,Potency,[1],inactive
CNCc1ccc(N2CCCC2)cc1,Potency,[1],inactive
Cc1cccc(-c2cccc(CN)c2)c1,Potency,[1],inactive
OCc1ccc(-c2ccc3nnc(-c4ccccn4)n3n2)cc1,Potency,[1],inactive
CCOc1ccc(NC(=O)NCCCN2CCN(c3ccc(OC)cc3)CC2)cc1,Potency,[1],inactive
COc1cc(CNC(=O)c2ccc(NC(=O)N3CCCCc4ccccc43)cc2)cc(OC)c1OC,Potency,[1],inactive
CCOc1ccc(CCNC(=O)c2cc3sccc3n2CC)cc1OCC,Potency,[1],inactive
Cn1cc(-c2cnc(Nc3ccncc3)c3c2CCO3)cn1,Potency,[1],inactive
O=C(CN1CCN(c2ccc(Cl)cc2)CC1)Nc1ccc(F)c(F)c1,Potency,[1],inactive
Cc1ccc(NC(=O)CSc2nc3ncccc3[nH]2)cc1F,Potency,[1],inactive
CCc1nn2c(=O)c(S(=O)(=O)Nc3cccc(F)c3)c(C)nc2s1,Potency,[1],inactive
O=C(O)c1cc(Br)c(O)c2ncccc12,Potency,[1],inactive
same,Potency,[2],0.449 µM (active)
O=S1(=O)Nc2c(ccc3cccnc23)-c2ccccc21,Potency,[1],8.96 µM (active)
same,Potency,[2],12.7 µM (active)
same,Potency,[3],inactive
Cc1c(C(=O)OC[C@H]2CCCO2)[nH]c2c1C(=O)CC(c1ccco1)C2 (stereo not given in full),Potency,[1],12.7 µM (active)
same,Potency,[2],4 µM (active)
same,Potency,[4],inactive
same,Potency,[3],1.42 µM (active)
CC(=O)Nc1sc2c(c1-c1nccs1)CCNC2,Potency,[1],inactive
same,Potency,[2],inactive
same,Potency,[4],inactive
COC(=O)CCSC/C=C(\C)CCn1cc(CCc2ccc(-c3ccccc3)cc2)nn1,Potency,[1],8.96 µM (active)
same,Potency,[4],inactive
same,Potency,[3],4.49 µM (active)
Nc1nc2c(s1)C(c1ccccc1Cl)CC(=O)N2 (stereo not given),Potency,[1],5.65 µM (active)
same,Potency,[4],inactive
Nc1ccc(CNc2ccc([S+](=O)([O-])Nc3nccs3)cc2)c(O)c1,Potency,[1],5.04 µM (active)
same,Potency,[2],17.9 µM (active)
same,Potency,[3],3.18 µM (active)
CN(Cc1ccco1)Cc1ccc(O)c2ncccc12,Potency,[1],11.3 µM (active)
same,Potency,[2],2.52 µM (active)
same,Potency,[4],inactive
O=C1Cc2cc(S(=O)(=O)N3CCN(c4ccc(Br)cc4)CC3)ccc2N1,Potency,[1],inactive
same,Potency,[2],20.6 µM (active)
same,Potency,[4],inactive
Cc1ccn2c(Nc3ccc4c(c3)OCO4)c(-c3ccccn3)nc2c1,Potency,[1],17.9 µM (active)
same,Potency,[4],inactive
COc1ccc2ccccc2c1CN(C)CC(=O)Nc1ccc(N2CCOCC2)cc1,Potency,[1],11.3 µM (active)
same,Potency,[2],11.3 µM (active)
same,Potency,[3],7.98 µM (active)
Cc1ccc(-c2ccnc(N3CCC(C(N)=O)CC3)n2)cc1,Potency,[1],5.04 µM (active)
same,Potency,[4],inactive
CC(=O)N1CCN(c2ccc(NS(=O)(=O)c3ccc4c(c3)CC(=O)N4)cc2)CC1,Potency,[1],inactive
same,Potency,[2],inactive
same,Potency,[4],inactive
S=C(NCCCc1cnc[nH]1)NCCCN(Cc1ccccc1)c1ccc(Br)cn1,Potency,[1],inactive
same,Potency,[4],inactive
CCC(=O)NC(c1cccs1)c1cc([N+](=O)[O-])c2cccnc2c1OC (stereo not given),Potency,[1],3.57 µM (active)
same,Potency,[2],2.01 µM (active)
same,Potency,[3],11.3 µM (active)
N#Cc1ccc(N2CCN(S(=O)(=O)c3ccc4c(c3)CC(=O)N4)CC2)cc1,Potency,[1],15.8 µM (active)
same,Potency,[4],inactive
same,Potency,[3],inactive
COc1ccc(-c2ccc(C)cc2)cc1CC(=O)N(C)C(C)c1ccco1 (stereo not given),Potency,[1],2.01 µM (active)
same,Potency,[2],6.31 µM (active)
same,Potency,[3],11.3 µM (active)
CCC(=O)NC(C)c1cc(Cl)c2ccccc2c1O (stereo not given),Potency,[1],12.7 µM (active)
same,Potency,[2],1.01 µM (active)
CC(=O)Nc1sc2c(c1-c1ccccc1)CCN(C(=O)OC(C)(C)C)C2,Potency,[1],inactive
same,Potency,[4],inactive
same,Potency,[3],7.98 µM (active)
Cc1sc(NC(=O)Cc2ccc3c(c2)OCO3)nc1-c1ccc2c(c1)CCN2C,Potency,[1],11.3 µM (active)
same,Potency,[2],12.7 µM (active)
same,Potency,[3],3.57 µM (active)
COc1cc(/C=C(\C#N)C(=O)Nc2ccc(C(=O)O)cc2)ccc1OC(=O)c1cccc(F)c1,Potency,[1],15.8 µM (active)
same,Potency,[2],inactive
same,Potency,[3],inactive
O=C(Nc1sc2c(c1-c1nc3ccccc3s1)CCNC2)C(F)(F)F,Potency,[1],inactive
same,Potency,[2],28.3 µM (active)
same,Potency,[4],inactive
O=C(c1ccccc1O)N(Cc1ccco1)Cc1ccco1,Potency,[1],12.7 µM (active)
same,Potency,[2],11.3 µM (active)
same,Potency,[4],inactive
Cc1ccc(S(=O)(=O)Nc2cc(S(=O)(=O)c3ccc(C)cc3)c(O)c3cccnc23)cc1,Potency,[1],1.13 µM (active)
same,Potency,[2],2.01 µM (active)
same,Potency,[3],1.42 µM (active)
O=C(Nc1cccc(Cc2ccccc2)n1)c1ccc(-c2cccc([N+](=O)[O-])c2)o1,Potency,[1],6.34 µM (active)
same,Potency,[2],7.98 µM (active)
same,Potency,[4],inactive
same,Potency,[3],5.65 µM (active)
O=C(Cc1ccccc1)Nc1sc2c(c1C(=O)Nc1ccc(Cl)cc1)CCCC2,Potency,[1],inactive
same,Potency,[2],4 µM (active)
same,Potency,[4],inactive
same,Potency,[3],11.3 µM (active)
CC(=O)Nc1ccc(OCc2cccc(-c3nc4ccccc4c(=O)n3Cc3ccco3)c2)cc1,Potency,[1],15.8 µM (active)
same,Potency,[2],7.98 µM (active)
same,Potency,[4],inactive
same,Potency,[3],2.83 µM (active)
Cc1c(C(=O)OCC2CCCC2)[nH]c2c1C(=O)CC(c1ccco1)C2 (stereo not given),Potency,[1],15.8 µM (active)
same,Potency,[2],3.57 µM (active)
same,Potency,[4],inactive
same,Potency,[3],1.13 µM (active)
Oc1cc(-c2cccnc2)cc2cccnc12,Potency,[1],4.49 µM (active)
same,Potency,[2],inactive
same,Potency,[4],inactive
Cc1cc(C)nc(NC(=S)N2CCN(c3cccc4cnccc34)CC2)c1,Potency,[1],20.1 µM (active)
same,Potency,[2],8.96 µM (active)
same,Potency,[3],10.1 µM (active)
CC(=O)Nc1sc2c(c1-c1cccc3[nH]ncc13)CCNC2,Potency,[1],12.7 µM (active)
same,Potency,[2],10.1 µM (active)
same,Potency,[3],11.3 µM (active)
NC(=O)c1cccc(-c2cnc3c(O)ccc(C(=O)O)c3c2)c1,Potency,[1],11.3 µM (active)
same,Potency,[2],4.49 µM (active)
same,Potency,[4],inactive
same,Potency,[3],8.96 µM (active)
O=C1CCCC2=C1C(c1cccnc1Br)N=C(Nc1nc3ccccc3o1)N2 (stereo not given),Potency,[1],20.1 µM (active)
same,Potency,[4],inactive
same,Potency,[3],11.3 µM (active)
COc1ccc(C(=O)c2ccc(-c3no[n+]([O-])c3C#N)cc2)cc1,Potency,[1],2.51 µM (active)
same,Potency,[2],12.6 µM (active)
same,Potency,[4],inactive
same,Potency,[3],5.65 µM (active)
Cc1cc(C)nc(NC(=S)N2CCN(c3ccc4nccn4c3)CC2)c1,Potency,[1],10.1 µM (active)
same,Potency,[2],14.2 µM (active)
same,Potency,[4],inactive
same,Potency,[3],7.12 µM (active)
FC(F)(F)c1ccccc1-c1nc(NCc2ccc(-c3ccccc3)cc2)c2ccccc2n1,Potency,[1],3.57 µM (active)
same,Potency,[4],inactive
same,Potency,[3],inactive
CC(=O)NC(C)c1cc(Cl)c2ccccc2c1O (stereo not given),Potency,[1],3.18 µM (active)
same,Potency,[2],12.7 µM (active)
same,Potency,[3],4 µM (active)
NC(=O)C1CCN(c2nc(-c3ccc(-c4ccccc4)cc3)cs2)CC1,Potency,[1],28.3 µM (active)
same,Potency,[2],inactive
same,Potency,[4],inactive
same,Potency,[3],inactive
CC(C)(C)C(=O)N1CCN(c2cccc(Nc3nn4c(=O)c5ccccc5nc4s3)c2)CC1,Potency,[1],28.3 µM (active)
same,Potency,[2],25.2 µM (active)
same,Potency,[4],inactive
same,Potency,[3],7.98 µM (active)
N#Cc1cccc(OC2=NS(=O)(=O)c3ccccc32)c1,Potency,[1],12.7 µM (active)
same,Potency,[4],inactive
same,Potency,[3],5.04 µM (active)
C=CC(N)CCC(=O)O (stereo not given),Potency,[5],inactive
C=CC(=O)N1CCC[C@@H](n2nc(-c3cccc(C(=O)Nc4ccc(C(C)C)c(C)c4)c3)c3c(N)ncnc32)C1,Potency,[5],inactive
